Consider 105 compounds from ChEMBL document CHEMBL4513216, “Probing the Open Global Health Chemical Diversity Library for Multistage-Active Starting Points for Next-Generation Antimalarials” (ACS Infect Dis, 2020).

Among all 69,000 compounds or so, about 8,600 (12%) showed an effect of 50% or more. The full list was thinned out, with strong results kept by preference.

In this experiment the test system is Plasmodium berghei. Description: Screen against P. berghei liver stage (PbLuc), transformed with Luciferase, at 10uM. In kind it is functional, HepG2. As to conditions: tested at 10 uM.
On to `CCc1ncc(CN2CCC(Oc3ccccc3OC)CC2)cn1`, for which the INHIBITION came out at -40%.

Take `CC(Cn1cccn1)NCc1nc(-c2cccc(Cl)c2)no1` (stereo not given): the INHIBITION was 26.3%.

For `CCN(C)c1ncnc2c1CCN(Cc1nccs1)CC2`, the INHIBITION turned out to be -37.8%. Then `Cc1ccc(OCC(=O)N2C[C@@H]3CN(C)CCO[C@@H]3C2)cc1`, with 37.9%; and `CC(=O)N1CC[C@H]2[C@H](C[C@@H](CN3CCCC3)N2c2nccs2)C1`, with 0.71%; and `Cc1noc(CNC2CCCN(Cc3noc(C4CC4)n3)C2)n1` (stereo not given), with -52.5%. Then `CC(C)CNC(=O)Nc1ccc(CN2CCOC2=O)cc1`, with 23.2%. For the compound `O=C(c1cscn1)N1CCCC(n2cncn2)C1` (stereo not given), the INHIBITION is on record as -17.4%. Then `CCN(Cc1cccc2c1OCO2)C(=O)Nc1ccncc1`, with 46.5%; and `COCCN(C)C[C@H]1C[C@@H](CO)CN(C(=O)c2ccn(C)c(=O)c2)C1`, with 35.5%. Consider `CC(=O)N(C)C1CCCc2nc(C)sc21` (stereo not given), for which the INHIBITION is reported as 3.03%. `CS(=O)(=O)N1CCCC12CCCN(S(=O)(=O)c1ccc(F)c(F)c1)C2` (stereo not given): the INHIBITION is -0.371%. Then `c1csc(-c2nc(CN3CCOC(Cn4cncn4)C3)cs2)c1` (stereo not given), with 40.9%; and `Cn1nccc1CN1CCOC(c2cccc(Nc3ccccn3)n2)C1` (stereo not given), with 78.6%.

Take `CC(=O)N1N=C(c2ccco2)OC1C(=O)NCC(C)C` (stereo not given): the INHIBITION is -4.32%. Regarding `CCCN1CCN(C(=O)c2cc3ccccc3cn2)[C@H]2CS(=O)(=O)C[C@H]21`, the INHIBITION amounted to 43.9%. Then `O=C(CO)N1CC2(CCN(c3ccccc3)C2)C1`, with -34.6%; and `Cc1cc(C)nc(Nc2cncc(C3CCCN(S(C)(=O)=O)C3)n2)n1` (stereo not given), with 29.2%; and `CCc1noc(Cn2c(=O)c3c(C(F)(F)F)cc(C)nc3n2C)n1`, with -7.93%. Then `COc1ccc(-c2cc[nH]n2)cc1CNC1CCCC1`, with 72.1%; and `Cn1nnc2c1CCN(C(=O)C1CCC1)C2COCCN1CCCC1` (stereo not given), with 19.5%. Then `Cc1nc(C)c(C)c(NCCSCc2[nH]cnc2C)n1`, with -8.47%; and `CC(NC(=O)Nc1nccs1)C(=O)NC1CCCC1` (stereo not given), with 40.2%. `COc1ccc(O[C@H]2COCCN(C(=O)c3ccno3)C2)cc1`: the INHIBITION amounted to -11.1%. Then `Cc1nnc([C@]23COC[C@H]2CN(Cc2cccs2)C3)o1`, with 27.5%. Then `CCS(=O)(=O)N1CCc2nc(N3CCCC3)nc(N(C)C)c2CC1`, with 23.1%. Then `O=C(c1ccsc1)N1C[C@@H]2C[C@@H](c3nnc(C4CC4)o3)O[C@@H]2C1`, with -31.6%. Regarding `O=C(CN1CCCC1)N1CCCC(c2cc(=O)n3c(n2)CCCCC3)C1` (stereo not given), the INHIBITION was 14.7%.

In the case of `CC(C)c1nnc(NC(=O)NCc2cccnc2NCCN(C)C)s1`, the INHIBITION is 25.7%. Then `CC1CCCCN1CCNC(=O)c1ccn(-c2ccc(F)cc2)n1` (stereo not given), with 34.1%.

As for `CNc1cc2c(nn1)CCN(C(=O)c1cccc3c1OCCO3)C2`, the INHIBITION came to 51.1%.

With `Cc1cc(C)c(CNC(=O)NCC2Cc3ccccc3O2)c(=O)[nH]1` (stereo not given), the INHIBITION was 73.1%.

Consider `CNc1nc(C2CCCN(C(=O)CNC(C)=O)C2)nc2c1CN(C)CC2` (stereo not given), for which the INHIBITION was found to be 42.4%.

Regarding `CC(=O)N1CCCN(C(=O)NC(C)Cn2ccnc2)CC1` (stereo not given), the INHIBITION was found to be 24.2%.

As to `CC(C)(C)c1nc(CN2CCOC(Cn3cncn3)C2)cs1` (stereo not given), the INHIBITION was 44.3%. Then `c1cnc(N2CCC3(CCN(CC4CCOC4)CC3)C2)nc1` (stereo not given), with -10.2%.

Consider `CC(c1ccncc1)N(CCN(C)C)C(=O)Nc1ccc(Cl)cc1` (stereo not given), for which the INHIBITION was determined as 8.49%. Then `CC(CC(=O)Nc1ncn(CC(=O)NCc2ccccc2)n1)C1CC1` (stereo not given), with 38.8%. Then `Cc1ncc(-c2ccnc(N3CC[C@H](O)C3)n2)c(-c2cccnc2)n1`, with -13.7%; and `Cn1cc(C2CCCN2Cc2csc(Cc3ccccc3)n2)cn1` (stereo not given), with 35.9%; and `Cc1ccc(CNC(=O)C2CCNC(=O)C2)c(OCCC(C)C)c1` (stereo not given), with 58.4%. In the case of `OC(CN1CCN(Cc2cccc(F)c2)CC1)C1CC1` (stereo not given), the INHIBITION is given as -16.5%. Then `CN(C)CCOCC1CN(CCN(C)C)Cc2ccnn2C1` (stereo not given), with -4.23%; and `Cc1nc(CN2CCC(c3cc(N4CCCC4)ncn3)CC2)cs1`, with -37.9%. Then `CC(C)c1ccc(CCC(=O)N(C)C2CCN(C)C2=O)cc1` (stereo not given), with 53.8%.

Take `CN(Cc1ccco1)C(=O)C1CCCc2ccccc21` (stereo not given): the INHIBITION is 50.5%. As to `Cc1cccc(OCCNC(=O)CN2CCN(C)CC2C)c1` (stereo not given), the INHIBITION is listed as -43.415%. Then `CC(C)n1nc(Cn2cccn2)c2c1CN(C1CCOCC1)C2`, with -33%; and `Cc1cc(C)cc(-c2cccc(CC3(C(=O)O)CCOCC3)c2)c1`, with 38.7%; and `CCCc1ccc(N2CCN(Cc3nc4ccccc4n3C)CC2)cc1`, with 25.8%. For the compound `CCn1cc2c(n1)CN(Cc1sccc1C)CC2COCC1CC1` (stereo not given), the INHIBITION was 52%.

For the compound `O=C(CCS(=O)(=O)c1ccccc1)N1CCCC(n2cccn2)C1` (stereo not given), the INHIBITION is reported as 34.5%. Then `O=C1CCCC2=Nc3nonc3NC(c3cccc(F)c3F)C12` (stereo not given), with 4.66%; and `CCC1(C)Cc2ccccc2-c2nc(NCCO)nc(O)c21` (stereo not given), with 20.9%; and `CN(Cc1cnccn1)S(=O)(=O)c1ccc(C(F)(F)F)nc1`, with 75.5%.

Take `CCN1CCOC(CNCc2ccc(C)s2)C1` (stereo not given): the INHIBITION was 73.6%. Then `O=C(NCc1cccnc1)N1CCn2c(Cn3cccn3)cnc2C1`, with 57.9%; and `O=C(NCCn1nc(C2CCNC2)c2cccnc21)C1CC1` (stereo not given), with 13.5%. Then `Cc1nc(N2CCN(C(=O)c3ccco3)CC2)c2c(n1)c(C)nn2C`, with 7.66%.

For the compound `CN(Cc1cnn(C)c1)C(=O)c1ccc(Cl)c(N2CCNC2=O)c1`, the INHIBITION amounted to 18.4%. Then `COCCNC(=O)c1sc(Nc2ccc(Cl)cn2)nc1C`, with 67.9%; and `CCN(Cc1ccc2c(c1)OCCO2)C(=O)NC(C)Cn1cccn1` (stereo not given), with 45.7%; and `CN(Cc1cc[nH]n1)C(=O)c1cn(Cc2c(F)cccc2F)nn1`, with 19.3%. Then `CN(C)C(C(=O)Nc1nccs1)c1c(F)cccc1Cl` (stereo not given), with 50.8%; and `O=C(CCc1ccccc1)N1CCCC(c2n[nH]c3nccnc23)C1` (stereo not given), with 32.8%.

As for `Cc1cc(C(=O)NC(COCC(C)C)c2ccco2)no1` (stereo not given), the INHIBITION is on record as 11.9%. Then `Cc1ccc(CCC(=O)N2CCOCC2c2ncon2)c(C)c1` (stereo not given), with -56.7%. Then `O=C(CN1CC(n2cccn2)C1)NCCCc1ccccc1`, with 54.4%.

Turning to `COc1cccc(Nc2nc(C3CCCNC3)c3ccccn23)c1` (stereo not given), the INHIBITION was -23.425%. `O=C(O)CN1CCC(F)(F)C2(CCN(c3ccccn3)C2)C1` (stereo not given): the INHIBITION is listed as -4.02%.

In the case of `CN1CC(=O)N(c2cccc(F)c2)CC12CCN(Cc1cccnc1)C2` (stereo not given), the INHIBITION is recorded as 1.58%. Then `Cc1nnc(N2CC[C@H]3C[C@H](C(=O)N4CCOCC4)O[C@H]3C2)s1`, with 50%. As for `Cc1nnc(CN2CCN(Cc3nccn3C)CC2)n1C`, the INHIBITION was determined as 59.3%. Then `CCc1ncc(CN(CCc2ccccc2)Cc2cccs2)cn1`, with 45.1%; and `O=c1cc(CN2CCCC2)nc2n1CCCN(S(=O)(=O)C1CC1)C2`, with 29.5%.

With `CCN(Cc1ccncc1)C(=O)CCn1c(C)cc2ccccc21`, the INHIBITION is reported as 14.9%.

As for `O=C(NCCn1ccc(-c2ccccn2)n1)C1CCC1`, the INHIBITION was found to be 14.3%.

With `O=C(C1CCOC1)N1C[C@H]2CN(Cc3cccnc3)C(=O)[C@H]2C1` (stereo not given in full), the INHIBITION is 17.7%. Then `N#CCCCOc1cccnc1NC(=O)CC1CCCCC1`, with 20.9%; and `COc1c(CNCc2ccccc2Cn2ccnc2)c(C)nn1C`, with 24%; and `Cc1cnn(C2CN(Cc3nc(-c4cccnc4)no3)C2)c1`, with 18.2%. Then `Cc1ccc(NC(=O)CNc2ccccc2C(N)=O)c(C)c1`, with 39.1%; and `COc1ccc(OC)c(CN(C)c2nc3c(cnn3C)c(=O)[nH]2)c1`, with 4.3%; and `CCc1cnc(N2CCc3cc(C(=O)NC)c(N(C)C)nc3CC2)nc1`, with 81%. Then `O=C(CCNC(=O)c1ccoc1)Nc1cccc(F)c1`, with -4.82%; and `Cn1cnc2c1C(COCc1ccccc1)N(Cc1ccccn1)CC2` (stereo not given), with 18.5%. As for `CCN(Cc1ccncc1)c1cc(C2CCCNC2)nc(C)n1` (stereo not given), the INHIBITION is 53.7%. Turning to `Cc1noc(C)c1CN1CCc2ncnc(-c3ccc(F)cc3)c2CC1`, the INHIBITION turned out to be 67.5%. Then `c1cc(-c2cncnc2)cc(-c2ccn(CC3CCNC3)n2)c1` (stereo not given), with 46.4%. Then `CC(=O)c1ccc(-n2c(C)cn(CCC(=O)NC(N)=O)c2=O)cc1`, with 12.7%. Then `CC(CN1CCCC1=O)NC(=O)c1cc(Cl)c2c(c1)OCO2` (stereo not given), with 38.5%; and `Cc1ccc(CNCC(C)Oc2ccccn2)cc1` (stereo not given), with -6.11%; and `COCCC(=O)N1CCCC(CCC(=O)NCc2cccc(OC)c2)C1` (stereo not given), with 9.52%.

`O=C(NC[C@H]1C[C@@H]2CCN1C[C@@H]2CN1CCOCC1)Nc1ccsc1`: the INHIBITION turned out to be 41.1%.

Regarding `CCOc1cc(CN(C)Cc2ccccc2)ccc1OC(F)F`, the INHIBITION turned out to be 68.8%. Then `Cc1cc(N2CCCC(N(C)C)C2)n2nccc2n1` (stereo not given), with 55.4%. Then `Cc1cccc(N2CC3(CCN(C(=O)NC(C)C)C3)CC2=O)c1` (stereo not given), with 14.6%; and `Cc1cc(CNc2ccc(C(F)(F)F)cc2)no1`, with 30.4%. Then `CN(C)Cc1ccccc1CN(C)C(=O)c1ccoc1`, with 11.1%; and `N#Cc1cc(F)ccc1Cn1cnc(C2CCC2)cc1=O`, with 26.6%; and `CCS(=O)(=O)N1CC[C@@H]2[C@H](CC1)N(CC(C)C)CCS2(=O)=O`, with -34.6%.

As for `Cc1ccc(F)c(NS(=O)(=O)c2cc3c(c(C(=O)O)c2)OCCO3)c1`, the INHIBITION is on record as 14.1%.

Take `Cc1cccn2c(CC(=O)N3CCC(Oc4ncccn4)CC3)cnc12`: the INHIBITION is -30.3%. Then `CNC(=O)C1(C)CN(S(=O)(=O)c2cccc(OC)c2)CCO1` (stereo not given), with 11.175%; and `O=C(C1=CCCC1)N1CCC[C@]2(C[C@@H](OCc3ccncc3)CO2)C1`, with -9.67%.
